# E coli growth-1: inhibitors of Escherichia coli growth | OD600, 23 h; active compounds read low | OD600 absorbance (test concentration not listed) | hit rate 0.21% among 330,000 | AID 1053175;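 active = OD600 absorbance below the run mean of sample wells minus 3.6 SD, in any replicate, cut at about 0.56 in these data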
# E coli growth-2: counter-screen for AddAB inhibitors: E. coli growth inhibition; E. coli V3065 growth, OD600 absorbance, 18 h; inhibition, % at 11.9 µM; hit rate 0.27% among 330,000;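 active = inhibition above the campaign's mean inhibition across all tested compounds plus 3 SD, cut at about 9.9% in these data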;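 note: uninfected addAB+ strain grown without phage in ampicillin broth; 0% = DMSO wells and 100% = ciprofloxacin 0.95 µg/ml wells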
# Tat transport: blocks Tat-dependent protein export in E. coli; E. coli MC4100 TorA-mCherry Tat export, fluorescence; inhibition, % at 10 µM; hit rate 0.036% among 340,000; AID 488895;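 active = mean replicate inhibition at least 50% and at least half of replicates individually reaching 50%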;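 note: exported cargo escapes ClpAP degradation while cytoplasmic cargo is degraded and loses fluorescence; 0% = median of neutral control wells and 100% = median of NaSCN control wells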
# phage Ecoli inh: E. coli growth loss with phage present | growth absorbance | inhibition, % at 11.9 µM | hit rate 0.26% among 360,000; in the data active = inhibition above about 11%
# AddAB inh: less growth of phage-infected E. coli with AddAB; E. coli expressing H. pylori AddAB, absorbance growth; inhibition, % at 11.9 µM; hit rate 0.29% among 330,000; in the data active = inhibition above about 12%;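 note: 0% = vehicle wells of infected cells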
# AddAB confirm: confirmation screen: growth loss of phage-infected E. coli expressing H. pylori AddAB; shares compounds with AddAB inh; E. coli V3065 expressing H. pylori AddAB, T4 phage, OD; T4 phage with gene 2 nonsense mutations; inhibition, % at 11.9 µM; hit rate 64% among 880;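 active = mean inhibition above a set limit taken from the earlier primary screen, cut at about 13% in these data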;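 note: higher means less bacterial growth since AddAB block lets phage replicate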
# RecBCD counter: reduces growth of phage-infected RecBCD+ E. coli, AddAB inhibitor counter-screen | shares compounds with AddAB inh | E. coli V66 + mutant T4 phage, OD growth | inhibition, % at 11.9 µM | hit rate 73% among 880;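 active = mean inhibition above the mean of solvent-only control wells plus 3 SD, cut at about 4% in these data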;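 note: optical density read after an 18 h incubation at 37 °C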
# Bact viability: counter-screen for AddAB inhibitors: inhibitors of bacterial viability | hit rate 35% among 880 | inhibition, % at 11.9 µM | shares compounds with AddAB inh | absorbance (AddAB counterscreen); in the data active = inhibition above about 25%
# The depositor's hits bear a star; x = no result given. Rows were chosen to be rich in hits. Some 0.5% of all compounds tested hit in one or more screens of this group.
SMILES,E coli growth-1,E coli growth-2,Tat transport,phage Ecoli inh,AddAB inh,AddAB confirm,RecBCD counter,Bact viability
O=C(C1=CC(c2ccccc2)CC(OCc2ccc(CO)cc2)O1)N1CCCCCCC1 (stereo not drawn),0.68,x,x,x,x,x,x,x
O=C(Cn1cc(C(F)(F)F)ccc1=O)NN=Cc1cccc(Cl)c1,0.708,x,x,x,x,x,x,x
O=C(C=Cc1ccccc1)c1cc(Br)ccc1O,0.642,x,1.3,1.9,x,x,x,x
CSc1nnc2n(-c3ccc(C)cc3)c(=O)c3c4c(sc3n12)COC(C(C)C)C4 (stereo not drawn),0.726,8.4,0.3,0.8,14.9*,-5.7,-0.7,-4.7
C#CCOCCOCCOCCNc1nc(N2CCN(C(=O)Cn3cc(CCO)nn3)CC2)nc(N2CCN(C(=O)C(Cc3ccc(O)cc3)n3cc(CCO)nn3)CC2)n1 (stereo not drawn),0.655,x,x,x,x,x,x,x
COc1cccc(C=NNC(=O)C(=O)NN=Cc2cccc(OC)c2O)c1O,0.712,x,x,x,x,x,x,x
CCOC(=O)C1C2COc3ccccc3C2N2C(=O)c3cc(Br)ccc3NC(=O)[C@@]12C (stereo partly drawn),0.681,x,x,x,x,x,x,x
COc1cc(C=NNC(=O)C(=O)/C=C2\NC(C)(C)Cc3ccccc32)ccc1O,0.724,x,x,x,x,x,x,x
CCC(C)C(C(=O)N1CCNCC1)n1cc(C(N)CC(C)C)nn1 (stereo not drawn),0.683,x,x,x,x,x,x,x
O=C(Nc1ccc(N2CCOCC2)cc1)c1ccc([N+](=O)[O-])o1,0.612,13.1*,-2.8,8.3,15.5*,68.7*,8.5*,20.4
Clc1ccccc1-c1ccc(C=Nn2cnnc2)o1,0.66,x,x,x,x,x,x,x
CCc1cccc(NC(=O)CCCSc2nc3ccccc3[nH]2)c1,0.654,6.3,-17.9,5.0,12.4*,3.2,3.5,1.0
COc1cccc(/C=N/NC(=O)N/N=C/c2cccc(OC)c2O)c1O,x,12.4*,-4.8,10.9,15.3*,12.1,11.4*,8.6
Oc1ccc(/C=N/N=C/c2ccc(O)c(O)c2)cc1O,x,-3.0,3.5,-0.1,34.5*,-1.1,0.0,-2.1
CC1=NN(C(=O)c2ccc(Cn3ccc([N+](=O)[O-])n3)cc2)C(O)(C(F)(F)F)C1 (stereo not drawn),0.727,6.7,5.3,4.8,14.3*,2.8,1.4,-0.8
CCc1ccc(C(C(=O)NCc2ccccc2)N(C(=O)c2csnn2)C2CC2)cc1 (stereo not drawn),0.651,45.9*,-2.3,0.5,98.6*,-4.0,-0.2,-1.7
O=c1cc(C=Cc2ccccc2)oc2c1ccc1ccccc12,0.683,x,x,x,x,x,x,x
C#CCOCCOCCOCCNc1nc(N2CCN(C(=O)C(CCCCN)n3cc(C(N)C(C)CC)nn3)CC2)nc(N2CCN(C(=O)C(Cc3cc4ccccc4[nH]3)n3cc(C(N)C(C)CC)nn3)CC2)n1 (stereo not drawn),0.601,x,x,x,x,x,x,x
COc1ccc(/C=N/NC(=O)c2ccncc2)cc1OC,x,1.0,-3.3,0.1,2.7,x,x,x
COc1cccc(C(NC(C)=O)c2ccc3cccnc3c2O)c1 (stereo not drawn),x,8.3,-5.8,9.8,9.5,x,x,x
CC(C)CC1(C(=O)O)NC(c2ccccc2O)C2C(=O)N(C(C)C)C(=O)C21 (stereo not drawn),0.776,-2.0,1.2,2.7,0.3,x,x,x
COC(=O)c1ccc(C=NNC(=O)CCSc2nc3ccccc3s2)cc1,0.735,x,x,x,x,x,x,x
Cc1cc(C)nc(SCC(=O)Nc2ccc(N3CCOCC3)cc2)n1,0.679,0.8,-1.8,2.7,4.8,x,x,x
CCCNC1C(=O)N2C(C(=O)OCCC)=C(C)CSC12 (stereo not drawn),0.7,x,x,x,x,x,x,x
Cc1ccc(C=NNC(=S)Nc2cccc(S(=O)(=O)N(C)C)c2)o1,0.646,x,x,x,x,x,x,x
SMILES,E coli growth-1,E coli growth-2,Tat transport,phage Ecoli inh,AddAB inh,AddAB confirm,RecBCD counter,Bact viability
CCn1cc(C(=O)O)c(=O)c2cc(F)c(N3CCN(S(=O)(=O)c4ccc5c(c4)OCCO5)CC3)cc21,0.083*,48.3*,-5.9,7.0,93.8*,100.6*,13.5*,98.7*
CC(C)CC(=O)Nc1ccccc1N1CCN(c2ccccc2)CC1,0.661,6.9,7.9,-0.1,15.0*,-3.8,0.0,-4.9
COc1cc(C=NNC(=O)c2ccc3c(c2)OCCO3)cc(Cl)c1O,0.702,x,x,x,x,x,x,x
CCOC(=O)COc1ccccc1C=NNc1nnc2c3ccccc3n(C)c2n1,0.654,x,x,x,x,x,x,x
Nc1nc(Cl)nc2c1ncn2[C@@H]1O[C@H](CO)[C@@H](O)[C@H]1O,x,0.3,5.1,4.6,-1.6,x,x,x
CCC(C)NC(=O)c1cn(CC)c2cc(N3CCN(C(=O)c4ccco4)CC3)c(F)cc2c1=O (stereo not drawn),0.536,11.5*,-4.0,-0.4,18.3*,96.4*,-0.2,24.5
CN(C)N=Nc1nc[nH]c1C(N)=O,0.59,11.7*,-4.6,7.2,18.2*,74.4*,4.0*,40.4*
CCCCn1c(SCC(=O)c2ccc(O)c(O)c2)nc2ccsc2c1=O,0.659,9.1,-0.8,x,15.1*,3.6,4.7*,4.1
CCc1ccc(NC(=O)CSc2ccc(-c3ccccn3)nn2)cc1,0.636,14.9*,-13.3,10.0,12.8*,8.9,9.3*,7.7
CCOc1ccccc1C=NNc1cnn(Cc2ccccc2)c(=O)c1Cl,0.751,x,x,x,x,x,x,x
O=c1[nH]c(=S)ccn1C1OC(CO)C(O)C1O (stereo not drawn),0.764,4.8,-3.9,5.2,12.4*,1.5,3.1,0.8
CCCNC(=O)c1cccc(Cn2cc(Br)c([N+](=O)[O-])n2)c1,0.678,11.2*,7.0,6.1,15.3*,30.9*,3.4,32.0*
CC(=O)Nc1ccc2nc(NC(=O)c3ccc([N+](=O)[O-])o3)sc2c1,0.625,9.4,-12.1,1.4,15.0*,40.8*,5.7*,12.2
Cc1ccccc1NC(=O)c1ccc([N+](=O)[O-])o1,0.65,11.1*,-9.4,9.6,24.2*,30.8*,6.7*,12.2
CCCCOCC(O)CCc1n[nH]c(=S)n1-c1ccccc1 (stereo not drawn),0.639,26.7*,0.1,2.7,83.9*,1.5,1.0,-0.8
O=C(C1=CC(c2ccc3c(c2)OCO3)CC(OCc2ccc(CO)cc2)O1)N1CCN(Cc2ccc3c(c2)OCO3)CC1 (stereo not drawn),0.728,x,x,x,x,x,x,x
CCOc1ccc(NC(=O)CCNC(=O)c2ccco2)cc1,0.6,8.3,-18.3,10.1,13.5*,11.6,4.7*,6.1
Cc1ccc(/C=C2\C(=O)Nc3ccccc32)o1,0.512*,19.0*,3.3,16.8*,61.6*,98.1*,13.7*,44.2*
O=[N+]([O-])c1ccc(NC(=S)NCCc2ccccc2)cc1,0.593,6.4,-2.6,7.9,8.3,x,x,x
Cc1ccccc1C(=O)ON=C(c1ccccc1)c1ccccn1,0.699,x,x,x,x,x,x,x

# Screening data from PubChem.
